Where “and” joins values, the source holds several entries; their conditions need not be identical. Equal values may be shown once. Inconclusive results are not listed. A structure can be active in one record and inactive in another. Calls of active or inactive are those of the source. Calls come from the whole dose curve; as a rule, active = well fitted curve in the direction sought with a large enough effect; inconclusive = small, poorly fitted or top-dose-only effect, or another doubt; inactive = no such curve, though single readings can be large; an effect the other way counts as inactive or inconclusive.
How the values were obtained:
[1] = Viability qHTS for spleen associated tyrosine kinase inhibitor (SYKi) naive MV4-11 cells (AID 1963823); note: nearly all actives have a fitted effect of over 40% in size
Outline: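 Luminescence from CellTiter-Glo, developed 10 min at room temperature, gave viability of MV4-11 cells never exposed to SYK inhibitor. Cells (500/well) had been incubated with compounds for 72 hr under standard culture conditions.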

[2] = Viability qHTS for spleen associated tyrosine kinase inhibitor (SYKi) drug resistant MV4-11 cells (AID 1963824); note: nearly all actives have a fitted effect of over 35% in size
Outline: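 CellTiter-Glo luminescence, read 10 min after reagent addition, reports viability after a 72 hr compound exposure. Cells are an MV4-11 line made resistant to SYK inhibition, seeded at 500 per well onto compound-containing plates.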

[3] = Quantitative highthroughput screen to assess conditional lethalithy of NOMO1 cells grown in RPMI1640 with untreated serum (RPMI+s) (AID 1963876); note: nearly all actives have a fitted effect of over 35% in size;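 for Viability: 100% = DMSO wells and 0% = empty wells without cells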
Outline: (§1)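 Each medium arm—HPLM with 10% dialyzed FBS, or RPMI1640 with 5 mM glucose and 10% untreated or dialyzed FBS—was screened against an 11-point, 3-fold compound titration for 48 h at 37 °C, with CellTiter-Glo luminescence as endpoint.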

[4] = Quantitative highthroughput screen to assess conditional lethalithy of NOMO1 cells grown in RPMI1640 with dialyzed fetal bovine serum (RPMI+ds) (AID 1963877); note: nearly all actives have a fitted effect of over 30% in size;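 for Viability: series mostly up to about 46 µM; 100% = DMSO control wells and 0% = empty wells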
Outline: as §1

[5] = Quantitative highthroughput screen to assess conditional lethalithy of NOMO1 cells grown in Human Plasma-Like Medium with dialyzed fetal bovine serum (HPLM+ds) (AID 1963878); note: nearly all actives have a fitted effect of over 35% in size;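 for Viability: 100% = DMSO wells and 0% = empty wells on each plate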
Outline: as §1

[6] = Quantitative highthroughput screen to assess conditional lethalithy of P12 Ichikawa cells grown in Human Plasma-Like Medium with dialyzed fetal bovine serum (HPLM+ds) (AID 1963879); details: Potency: viability; note: nearly all actives have a fitted effect of over 35% in size; for Viability: series mostly up to about 46 µM
Outline: as §1

[7] = Quantitative highthroughput screen to assess conditional lethalithy of P12 Ichikawa cells grown in RPMI1640 with dialyzed fetal bovine serum (RPMI+ds) (AID 1963880); details: Potency: P12-Ichikawa viability; note: nearly all actives have a fitted effect of over 35% in size;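 for Viability: 100% = DMSO wells and 0% = empty wells on each plate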
Outline: as §1

[8] = Quantitative highthroughput screen to assess conditional lethalithy of P12 Ichikawa cells grown in RPMI1640 with untreated serum (RPMI+s) (AID 1963881); details: Potency: viability; note: nearly all actives have a fitted effect of over 35% in size;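 for Viability: series mostly up to about 46 µM; 100% = DMSO wells and 0% = empty wells without cells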
Outline: as §1

[9] = Quantitative highthroughput screen to assess conditional lethalithy of SEM cells grown in Human Plasma-Like Medium with dialyzed fetal bovine serum (HPLM+ds) (AID 1963882); note: nearly all actives have a fitted effect of over 35% in size; for Viability: series mostly up to about 46 µM
Outline: as §1

[10] = Quantitative highthroughput screen to assess conditional lethalithy of SEM cells grown in RPMI1640 with unreated serum (RPMI+s) (AID 1963883); note: nearly all actives have a fitted effect of over 35% in size;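 for Viability: 100% = DMSO wells and 0% = empty wells without cells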
Outline: as §1

[11] = Quantitative highthroughput screen to assess conditional lethalithy of SEM cells grown in RPMI1640 with dialyzed fetal bovine serum (RPMI+ds) (AID 1963884); note: nearly all actives have a fitted effect of over 35% in size;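 for Viability: series mostly up to about 46 µM; 100% = DMSO control wells and 0% = empty wells without cells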
Outline: as §1

[12] = Cellular viability qHTS for adrenocortical cancer (ACC) cell line SW-13 (AID 1963989); details: SW-13 ACC cells viability, CellTiter-Glo, 48 h; activity (max response): stronger effect = lower value; note: nearly all actives have a fitted effect of over 65% in size;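 for activity (max response): cells grown in serum-free medium with ITS supplement; % is set by controls: 0 for no effect and ±100 for the full control effect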
Outline: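 Luminescent ATP read-out (CellTiter-Glo, 20 min at room temperature) measured metabolically competent SW-13 cells after 48 h compound treatment. Final concentrations spanned up to 46 uM; bortezomib served as positive control.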

[13] = Cellular viability qHTS for adrenocortical cancer (ACC) cell line NCI-H295R (AID 1963990); note: nearly all actives have a fitted effect of over 60% in size
Outline: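 IC50 and maximal efficacy derive from four-parameter logistic modelling of titration curves, with reads scaled between DMSO-only wells (0%) and doxorubicin hydrochloride (100% inhibition). Compounds spanned up to 46 uM over 48 h.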
Potency is the fitted concentration of half-maximal effect.

CC(C)C[C@H](NC(=O)CNC(=O)c1cc(Cl)ccc1Cl)B1OC(=O)CC(CC(=O)O)(C(=O)O)O1 (stereo partly drawn)
Potency [1]: 148 nM (active) | Potency [2]: 118 nM (active) | Potency [3]: 372 nM (active) | Potency [4]: 418 nM (active) | Potency [5]: 372 nM (active) | Potency [6]: 332 nM (active) | Potency [7]: 296 nM (active) | Potency [8]: 296 nM (active) | Potency [9]: 118 nM (active) | Potency [10]: 93.5 nM (active) | Potency [11]: 118 nM (active) | Potency [12]: 1.41 µM (active)

COC12CC3C(C(C)C1=CC(=O)O2)C(O)C(OC(C)=O)C1C(C)(C)C(OC(C)=O)CCC31C (stereo not drawn)
Potency [1]: inactive | Potency [2]: inactive

CC[C@@]1(O)C(=O)OCc2c1cc1n(c2=O)Cc2cc3cc(O)ccc3nc2-1
Potency [1]: 18.6 nM (active) | Potency [2]: 18.6 nM (active) | Potency [3]: 118 nM (active) | Potency [4]: 148 nM (active) | Potency [5]: 83.3 nM (active) | Potency [6]: 33.2 nM (active) | Potency [7]: 29.6 nM (active) | Potency [8]: 29.6 nM (active) | Potency [9]: 52.6 nM (active) | Potency [10]: 41.8 nM (active) | Potency [11]: 46.9 nM (active) | Potency [12]: 0.224 µM (active) | Potency [13]: 1580 nM (active)

C/C=C(\C)C(=O)OC[C@H]1O[C@@H](O[C@H]2[C@@H](O[C@H]3O[C@H](COC(=O)/C(C)=C/C)[C@@H](O)[C@H](O)[C@H]3O[C@@H]3O[C@H](COC(=O)/C(C)=C/C)[C@@H](O)[C@H](OC(=O)/C(C)=C/C)[C@H]3O)O[C@H](COC(=O)/C(C)=C/C)[C@@H](O)[C@@H]2O)[C@H](O)[C@@H](O)[C@@H]1O
viability (% of control) [1]: 68.7% [at 9.25 µM] (inactive) | viability, % of control [2]: 65.9% [at 9.25 µM] (inactive)

Clc1ccc2c(c1)C(N1CCNCC1)=Nc1ccccc1O2
Potency [1]: inactive | Potency [2]: 13.3 µM (active) and inactive | Potency [3]: inactive | Potency [4]: inactive | Potency [5]: inactive | Potency [6]: inactive | Potency [7]: inactive | Potency [8]: inactive | Potency [9]: inactive | Potency [10]: inactive | Potency [11]: inactive | activity (max response) [12]: -1.69% (inactive)

CCC(C)C(=O)Oc1cc(C)ccc1C1(COC(=O)C(C)C)CO1 (stereo not drawn)
Potency [1]: 2860 nM (active) | Potency [2]: 2020 nM (active)

CCOc1cc2c(c(F)c1OCC)C(=N)N(CC(=O)c1cc(N3CCOCC3)c(OC)c(C(C)(C)C)c1)C2
Potency [1]: 9200 nM (active) | Potency [2]: 18.4 µM (active) and 4.68 µM (active) | Potency [3]: inactive | Potency [4]: inactive | Potency [5]: inactive | Potency [6]: inactive | Potency [7]: inactive | Potency [8]: inactive

CCN(CC)C(=S)SSC(=S)N(CC)CC
Potency [1]: 1570 nM (active) | Potency [2]: 1.4 µM (active) and 5.31 µM (active) and 833 nM (active) | Potency [3]: 2960 nM (active) | Potency [4]: 2960 nM (active) | Potency [5]: 3320 nM (active) | Potency [6]: 2960 nM (active) | Potency [7]: 2960 nM (active) | Potency [8]: 2960 nM (active) | Potency [9]: 833 nM (active) | Potency [10]: 1050 nM (active) | Potency [11]: 662 nM (active) | Potency [12]: 16.4 µM (active) and 25.1 µM (active) | Potency [13]: 44700 nM (active)

NCCS(=O)(=O)O
Potency [1]: inactive | Potency [2]: inactive | Potency [3]: inactive | Potency [4]: inactive | Potency [5]: inactive | Potency [6]: inactive | Potency [7]: inactive | Potency [8]: inactive | Potency [9]: inactive | Potency [10]: inactive | Potency [11]: inactive

C=C1CC[C@@H]2[C@](C)(CO)[C@H](O)CC[C@@]2(C)[C@@H]1C/C=C1/C(=O)OC[C@H]1O
Potency [1]: 2630 nM (active) | Potency [2]: 2950 nM (active)

CN[C@@H]1[C@@H](O)[C@@H](O[C@@H]2[C@@H](O)[C@H](O[C@H]3O[C@@H]([C@@H](C)NC)CC[C@H]3N)[C@@H](N)C[C@H]2N)OC[C@]1(C)O
Potency [1]: inactive | Potency [2]: inactive

COc1ccc(Cn2ccc3ccc(C(=O)NO)cc32)cc1
Potency [1]: 14800 nM (active) | Potency [2]: 20.6 µM (active) and 18.6 µM (active) | Potency [3]: inactive

C/C=C/C=C/C=C/C(=O)O[C@@H]1C=C(CO)C(O)(C(=O)O)[C@@]2(C)CCCC(C)(C)[C@H]12 (stereo partly drawn)
Potency [1]: inactive | Potency [2]: inactive

CN(C)c1nc(N(C)C)nc(N(C)C)n1
Potency [1]: inactive | Potency [2]: inactive | Potency [3]: inactive | Potency [4]: inactive | Potency [5]: inactive | Potency [6]: inactive | Potency [7]: inactive | Potency [8]: inactive | Potency [9]: inactive | Potency [10]: inactive | Potency [11]: inactive | activity (max response) [12]: -1.75% (inactive) and -4.21% (inactive) | Potency [13]: inactive

CCCOc1ccc(C(=O)OCCN(CC)CC)cc1N
Potency [1]: inactive | Potency [2]: inactive | Potency [3]: inactive | Potency [4]: inactive | Potency [5]: inactive | Potency [6]: inactive | Potency [7]: inactive | Potency [8]: inactive | Potency [9]: inactive | Potency [10]: inactive | Potency [11]: inactive | activity (max response) [12]: -2.3% (inactive) and -19.7% (inactive) | Potency [13]: inactive

CN1CC[C@@H](c2c(O)cc(O)c3c(=O)cc(-c4ccccc4Cl)oc23)[C@@H](O)C1
Potency [1]: 525 nM (active) | Potency [2]: 296 nM (active) | Potency [3]: 469 nM (active) | Potency [4]: 418 nM (active) | Potency [5]: 264 nM (active) | Potency [6]: 743 nM (active) | Potency [7]: 590 nM (active) | Potency [8]: 662 nM (active) | Potency [9]: 372 nM (active) | Potency [10]: 418 nM (active) | Potency [11]: 469 nM (active) | Potency [12]: 2.24 µM (active) | Potency [13]: 1260 nM (active)
